Reference: ChEMBL document CHEMBL3433997, “St. Jude Leishmania screening dataset” (2016)

The compounds below were run against Solute carrier family 2, facilitated glucose transporter member 1 (Homo sapiens) (UniProt P11166) (assay: ST_JUDE_LEISH: Cytotoxicity at 2uM final concentration against transgenic Leishmania Mexicana promastigotes LmGLUT1 that are glucose transport deficient and complemented with the human glucose transporter GLUT1. Activity is measured by DNA content using SYBR green in vitro).
Solute carrier family 2, facilitated glucose transporter member 1 (Homo sapiens), sequence (P11166 whole entry): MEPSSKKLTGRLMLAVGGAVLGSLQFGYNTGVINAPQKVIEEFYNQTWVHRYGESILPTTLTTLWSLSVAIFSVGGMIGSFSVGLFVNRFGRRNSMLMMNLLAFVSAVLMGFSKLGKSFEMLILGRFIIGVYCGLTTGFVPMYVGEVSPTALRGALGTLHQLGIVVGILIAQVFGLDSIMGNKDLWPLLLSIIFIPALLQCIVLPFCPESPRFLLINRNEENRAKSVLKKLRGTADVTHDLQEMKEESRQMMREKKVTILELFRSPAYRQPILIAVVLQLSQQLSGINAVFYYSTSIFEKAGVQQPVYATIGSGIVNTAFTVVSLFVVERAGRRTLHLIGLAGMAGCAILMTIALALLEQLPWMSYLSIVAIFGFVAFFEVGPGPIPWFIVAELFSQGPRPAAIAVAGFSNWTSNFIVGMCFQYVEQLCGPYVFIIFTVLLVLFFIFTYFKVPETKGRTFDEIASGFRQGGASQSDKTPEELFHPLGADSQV
Format: functional
For Cc1cc(NC(=O)Nc2ccc(I)c(OCCN(C)C)c2)ccc1Br, the inhibition was 10.5%.
Cc1ccc(CNC(=O)[C@H](CCCN)Nc2cc(C)nc(Nc3ccccc3)n2)cc1 was tested, and the inhibition was 6.17%.
For Cc1ccc(Oc2ccc(CNc3nc(Nc4cccc(F)c4)nc(Nc4cccc(F)c4)n3)cc2)cc1, the inhibition was 8.54%.
For CCCCc1ccc(NC(=O)Nc2cccc(CCNCc3ccccc3)c2)cc1, the inhibition was 11.8%.
In the case of OCC1CCN(Cc2cccc(-c3cccc(-c4nc5cc(C(F)(F)F)ccc5[nH]4)c3)c2)CC1, the inhibition is reported as 2.74%.
CCc1cn2c3c(cc(C(=O)N[C@@H](Cc4cccc(Cl)c4)[C@H](O)CNC4CCOCC4)cc13)N(C)S(=O)(=O)CC2 gave an inhibition of 2.87%.
Cc1cccc2nc(-c3cccc(-c4cccc(NC(=O)c5cncn5C)c4)c3)[nH]c12 was tested, and the inhibition was -0.07%.
With Cc1nc(N/C(N)=N/C(=O)NC2CCCCC2)nc2ccccc12 the inhibition was 7.72%.
For Cc1ccc(C2CCN(CCCCNC(=O)c3ccc(-c4ccc(C(F)(F)F)cc4)cc3)CC2)c(O)c1, the inhibition was -0.37%.
C[C@@H](CC1CCCCC1)NCc1cccc(NS(=O)(=O)c2ccc(O)c(-c3ccno3)c2)c1 gave an inhibition of 10.7%.
For Cc1cc2c(/C=C/C(=O)NC3CCC(CCN4CCc5ccc(C#N)cc5CC4)CC3)cccc2[nH]1 (configuration not stated), the inhibition was 4%.
O=C(CSc1nn(-c2ccccc2)c(=S)s1)c1c[nH]c2ccccc12 gave an inhibition of 2.16%.

These compounds were tested against Hexose transporter 1 (Plasmodium falciparum) (UniProt O97467) (assay: ST_JUDE_LEISH: Cytotoxicity at 2uM final concentration against transgenic Leishmania Mexicana promastigotes LmPfHT that are glucose transport deficient and complemented with the Plasmodium falciparum hexose transporter. Activity is measured by DNA content using SYBR green in vitro).
Format: functional
CN1CCC(C(=O)Nc2ccc(-c3ccc(-c4nc5ccccc5[nH]4)s3)cc2)CC1 was tested, and the inhibition was -2.31%.
Work on COc1ccc2nccc([C@@H](O)CN3CCC(NCc4ccc5c(c4)NC(=O)CS5)CC3)c2c1 yielded an inhibition of 4.15%.
O=C(NCc1cccc2ccccc12)C1CCCN(C(=O)c2ccc(O)c(-c3ccc(Cl)c(Cl)c3)c2)C1 (configuration not stated) showed an inhibition of 1.11%.
O=C(NCc1ccc(Cl)c(Cl)c1)c1ccc(C2CCCN(Cc3ccc4[nH]cnc4c3)C2)cc1 (configuration not stated) was tested, and the inhibition was 9.77%.
In the case of CCOc1cc(C(=O)NCc2ccc(Cl)c(Cl)c2)ccc1-c1nc2cc(Cl)ccc2[nH]1, the inhibition is reported as 2.33%.
For CCCNS(=O)(=O)c1ccc(NC(=O)C(C)Oc2ccc([N+](=O)[O-])cc2)cc1 (configuration not stated), the inhibition was 0.29%.
OC(c1cccc(OCc2ccccc2)c1)C1CN(CCc2ccccc2)CCC1(O)c1ccccc1 (configuration not stated) gave an inhibition of -0.62%.
CCNc1cc(C(=O)N[C@@H](Cc2ccccc2)[C@H](O)CNC(C)CC(C)C)c(F)c(N2CCCCS2(=O)=O)c1 (some centres not stated) gave an inhibition of 3.43%.
O=C(CC(c1ccccc1)c1ccccc1O)N1CCOCC1 (configuration not stated) was tested, and the inhibition was 1.12%.
COc1ccc2nccc([C@@H](O)CN3CCC(NC(=O)C(c4ccsc4)N4CCN(c5ccccc5)CC4)CC3)c2c1 (some centres not stated) showed an inhibition of 3.07%.
Compound Cc1cc(NCc2ccccc2)nc2cc(O)ccc12 has an inhibition of 13.2%.
In the case of CC(C)CCN(Cc1cncn1Cc1cccc(Cl)c1)C(=O)c1cncc(-c2ccccc2)c1, the inhibition is reported as 6%.
Cc1ccc(-c2nc3cc(C(=O)NC4CCC(N5CCCc6ccc(C#N)cc6C5)CC4)ccc3[nH]2)cc1 (configuration not stated) was tested, and the inhibition was -0.52%.
With O=C(/C=C/c1ccc(Cl)c(Cl)c1)NCCCCCN1CCC(NC(=O)c2ccc(F)cc2F)CC1 the inhibition was 5.55%.
O=C(Nc1cccc(C(F)(F)F)c1)NC1CCN(c2ccnc3ccccc23)C1 (configuration not stated) was tested, and the inhibition was -0.4%.
Work on O=C(Nc1ccc(Cn2ncc(N3CCCNCC3)c(Cl)c2=O)cc1)Nc1ccc(SC(F)(F)F)cc1 yielded an inhibition of 10.1%.
CCCc1cn2c3c(cc(C(=O)N[C@@H](Cc4ccccc4)[C@H](O)CNC4CCOCC4)cc13)N(CC)S(=O)(=O)CC2 gave an inhibition of 2.35%.
Work on CN(C)c1ccc(CN2CCC(NC(=O)c3ccc(-c4cccc(C(F)(F)F)c4)s3)CC2)cc1 yielded an inhibition of -0.72%.
O=C(Nc1cccc(N2CCC(NCCCc3ccncc3)CC2)c1)c1cccc(C(F)(F)F)c1 showed an inhibition of 5.68%.
Compound C[C@H](Cc1ccc(OCCNC[C@H](O)c2cccc(Cl)c2)cc1)NC[C@H](O)c1ccc(Cl)c(Cl)c1 has an inhibition of 1.89%.
COc1cc(NC(=O)c2sc(-c3ccc(Cl)cc3)cc2NC(=O)CN2CCCC2)ccc1OCCN1CCCC1 showed an inhibition of 9.91%.
Compound Cc1cc(NCCc2cccc(F)c2)nc(NC(=N)Nc2cccc(C(F)(F)F)c2)n1 has an inhibition of 2.87%.
With CCN(CC)c1nc(Nc2cc(C)ccc2C)nc(Nc2ccccc2O)n1 the inhibition was 5.53%.
O=C(NCc1cc2c(cc1Cl)OCO2)c1ccc(CNC2CCN(Cc3ccccc3)CC2)cc1 was tested, and the inhibition was 0.96%.
Work on c1ccc(Oc2ccc(Nc3ccnc4cc(-c5csc(CNCCN6CCOCC6)n5)ccc34)cc2)cc1 yielded an inhibition of 1.23%.
Work on Cc1nn(CCOC(=O)NC(NCC2COc3ccccc3O2)C(Cl)(Cl)Cl)cc1[N+](=O)[O-] (configuration not stated) yielded an inhibition of -0.07%.
With Fc1ccc2[nH]c(-c3ccc(-c4ccc(CNCCc5cccnc5)cc4)s3)nc2c1 the inhibition was 3.19%.
For Cc1ccc(CNC(=O)[C@H](Cc2ccccc2)Nc2ccnc(NCC3CCCCC3)n2)cc1, the inhibition was 4.83%.
For Cc1cc(NC(=O)Nc2ccc(I)c(OCCN(C)C)c2)ccc1Br, the inhibition was 7.25%.
For Cc1ccc(CNC(=O)[C@H](CCCN)Nc2cc(C)nc(Nc3ccccc3)n2)cc1, the inhibition was 5.71%.
Cc1ccc(Oc2ccc(CNc3nc(Nc4cccc(F)c4)nc(Nc4cccc(F)c4)n3)cc2)cc1 showed an inhibition of 8.04%.
CCCCc1ccc(NC(=O)Nc2cccc(CCNCc3ccccc3)c2)cc1 showed an inhibition of 11.4%.
Compound OCC1CCN(Cc2cccc(-c3cccc(-c4nc5cc(C(F)(F)F)ccc5[nH]4)c3)c2)CC1 has an inhibition of 0.35%.
CCc1cn2c3c(cc(C(=O)N[C@@H](Cc4cccc(Cl)c4)[C@H](O)CNC4CCOCC4)cc13)N(C)S(=O)(=O)CC2 was tested, and the inhibition was -0.33%.
Cc1cccc2nc(-c3cccc(-c4cccc(NC(=O)c5cncn5C)c4)c3)[nH]c12 was tested, and the inhibition was 3.4%.
Cc1nc(N/C(N)=N/C(=O)NC2CCCCC2)nc2ccccc12 was tested, and the inhibition was 5.72%.
Cc1ccc(C2CCN(CCCCNC(=O)c3ccc(-c4ccc(C(F)(F)F)cc4)cc3)CC2)c(O)c1 was tested, and the inhibition was -0.08%.
Work on C[C@@H](CC1CCCCC1)NCc1cccc(NS(=O)(=O)c2ccc(O)c(-c3ccno3)c2)c1 yielded an inhibition of 8.37%.
For Cc1cc2c(/C=C/C(=O)NC3CCC(CCN4CCc5ccc(C#N)cc5CC4)CC3)cccc2[nH]1 (configuration not stated), the inhibition was 4.14%.
O=C(CSc1nn(-c2ccccc2)c(=S)s1)c1c[nH]c2ccccc12 was tested, and the inhibition was 2.64%.
